From the supplement of paper PMC12645437, “Orthogonal IMiD-Degron Pairs Induce Selective Protein Degradation in Cells” (ACS Chemical Biology, 2025)
In all, about 8,300 sequences were measured (“log2 fold change of degron read counts, EGFP-low vs EGFP+ sorted cells (limma voom), compound-induced degradation”: median about -1.1, highest 2% from about 3.2 on). This excerpt belongs to a sample that is enriched for the highest values.

T1: CRBN, Q96SW2
T1 chain: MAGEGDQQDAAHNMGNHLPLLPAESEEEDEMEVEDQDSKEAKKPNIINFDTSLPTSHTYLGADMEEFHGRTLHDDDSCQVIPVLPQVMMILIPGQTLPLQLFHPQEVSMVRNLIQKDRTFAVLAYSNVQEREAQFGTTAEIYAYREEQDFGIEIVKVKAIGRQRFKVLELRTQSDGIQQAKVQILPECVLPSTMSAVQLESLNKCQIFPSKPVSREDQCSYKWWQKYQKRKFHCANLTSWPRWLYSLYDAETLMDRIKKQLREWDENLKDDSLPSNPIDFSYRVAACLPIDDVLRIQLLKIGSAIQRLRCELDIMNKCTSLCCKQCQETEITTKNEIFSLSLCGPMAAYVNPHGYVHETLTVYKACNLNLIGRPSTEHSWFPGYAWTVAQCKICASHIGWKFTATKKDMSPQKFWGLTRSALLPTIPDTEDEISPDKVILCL


Biological target: T1, CRBN, Q96SW2
Experiment: log2 fold change of degron read counts, EGFP-low vs EGFP+ sorted cells (limma voom), compound-induced degradation; higher = more compound-induced degradation of the degron-EGFP fusion; degrons are variants of IKZF1/3 zinc finger 2; compound dose not given here
Settings: Jurkat, 18 h
Procedure: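 Pooled library of 8380 IKZF3 ZF2 degron mutants (positions 146-167 varied within the IKZF3 130-189 degron; only the varied core is printed, flanks not printed) fused to EGFP with IRES-mCherry, lentivirally expressed in Jurkat cells. mCherry+ cells were treated with one IMiD compound for 18 h (dose not stated) and FACS-sorted into EGFP-low and EGFP+ populations. Degron sequences were counted by NGS, and log2FC (EGFP-low vs EGFP+) was estimated by limma voom over 3 biological replicates.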

[1] = compound: compound 19 (5-tert-butyl-thalidomide)
[2] = compound: compound 22 (5-morpholino-thalidomide)
[3] = compound: compound 33 (diphenyl IMiD analogue)
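Note: pooled lentiviral library of zinc finger degron-EGFP fusions in mCherry-positive Jurkat cells, FACS-sorted after compound exposure, with degron abundance counted by next-generation sequencing.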

Row | Sequence | log2 fold change of degron read counts [1] | log2 fold change of degron read counts [2] | log2 fold change of degron read counts [3] | log2 fold change of degron read counts (compound: thalidomide)
1 | LDCNQCGFVCTQKGNLLRHIKL [46L_47D_49N_50Q_52G_53F_54V_55C_67L_, Q9UKT9] | -1.84 | -2.2 | -2.2 | -1.82
2 | FDCNVCGASFTQKGNLLRHIKL [46F_47D_49N_50V_52G_53A_54S_55F_67L_, Q9UKT9] | -0.855 | -1.38 | -1.21 | -0.475
3 | FDCEICGRTFTQKGNLLRHIKL [46F_47D_49E_50I_52G_53R_54T_55F_67L_, Q9UKT9] | -2.33 | -3.04 | -1.56 | -1.64
4 | FRCEICGRSFTQKGNLLRHIKL [46F_47R_49E_50I_52G_53R_54S_55F_67L_, Q9UKT9] | -2.18 | -2.81 | -0.226 | -0.504
5 | FECNICGAIFTQKGNLLRHIKL [46F_47E_49N_50I_52G_53A_54I_55F_67L_, Q9UKT9] | -2.22 | -1.59 | 0.523 | 1.84
6 | FCCPVCGASFTQKGNLLRHIKL [46F_47C_49P_50V_52G_53A_54S_55F_67L_, Q9UKT9] | 3.07 | 2.44 | 2.49 | 2.37
7 | FECDVCGASFTQKGNLLRHIKL [46F_47E_49D_50V_52G_53A_54S_55F_67L_, Q9UKT9] | -0.176 | -2.77 | -0.519 | -0.688
8 | FICPVCGASFTQKGNLLRHIKL [46F_47I_49P_50V_52G_53A_54S_55F_67L_, Q9UKT9] | -0.331 | 2.74 | 2.17 | 2.62
9 | FVCDVCGASFTQKGNLLRHIKL [46F_47V_49D_50V_52G_53A_54S_55F_67L_, Q9UKT9] | -1.45 | 1.32 | 0.282 | 0.656
10 | FWCPVCGASFTQKGNLLRHIKL [46F_47W_49P_50V_52G_53A_54S_55F_67L_, Q9UKT9] | 3.31 | 3.48 | 2.42 | 1.35
11 | FWCDVCGASFTQKGNLLRHIKL [46F_47W_49D_50V_52G_53A_54S_55F_67L_, Q9UKT9] | 2.69 | 3.48 | 1.06 | -0.779
12 | FHCPVCGASFTQKGNLLRHIKL [46F_47H_49P_50V_52G_53A_54S_55F_67L_, Q9UKT9] | 2.48 | 2.53 | 2.04 | 0.495
13 | FYCPVCGASFTQKGNLLRHIKL [46F_47Y_49P_50V_52G_53A_54S_55F_67L_, Q9UKT9] | 3.09 | 3.3 | 2.34 | 1.12
14 | FLCPVCGASFTQKGNLLRHIKL [46F_47L_49P_50V_52G_53A_54S_55F_67L_, Q9UKT9] | 0.819 | -0.0304 | 1.62 | 1.37
